Measurements from ChEMBL document CHEMBL1961873, “Compounds: GSK PKIS; Assays: Nanosyn kinase panel” (2012).

What was measured:
[1] = target: Calcium/calmodulin-dependent protein kinase type II subunit alpha (Homo sapiens) (UniProt Q9UQM7); conditions: at 1 µM;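 note: reported value is a mean percent inhibition of CAMK2A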
[2] = target: Calcium/calmodulin-dependent protein kinase type II subunit delta (Homo sapiens) (UniProt Q13557); conditions: at 0.1 µM
[3] = target: Calcium/calmodulin-dependent protein kinase type II subunit delta (Homo sapiens) (UniProt Q13557); conditions: at 1 µM
[4] = target: T1, Calcium/calmodulin-dependent protein kinase type IV (Homo sapiens) (UniProt Q16566); conditions: at 0.1 µM
T1 sequence (whole entry): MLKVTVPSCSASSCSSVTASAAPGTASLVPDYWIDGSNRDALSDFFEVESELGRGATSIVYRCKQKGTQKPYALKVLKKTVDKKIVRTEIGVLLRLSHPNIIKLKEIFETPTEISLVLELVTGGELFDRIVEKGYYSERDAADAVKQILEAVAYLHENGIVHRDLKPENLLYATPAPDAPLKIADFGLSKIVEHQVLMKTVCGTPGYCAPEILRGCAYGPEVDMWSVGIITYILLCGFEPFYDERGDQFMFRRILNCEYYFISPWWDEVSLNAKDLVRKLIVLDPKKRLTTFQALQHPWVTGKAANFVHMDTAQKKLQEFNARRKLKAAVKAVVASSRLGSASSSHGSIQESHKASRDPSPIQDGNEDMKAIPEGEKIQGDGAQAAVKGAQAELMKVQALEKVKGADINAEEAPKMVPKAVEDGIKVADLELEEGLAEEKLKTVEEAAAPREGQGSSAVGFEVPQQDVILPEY

[5] = target: T1, Calcium/calmodulin-dependent protein kinase type IV (Homo sapiens); conditions: at 1 µM
[6] = target: T2, Serine/threonine-protein kinase Chk1 (Homo sapiens) (UniProt O14757); conditions: at 0.1 µM
T2 sequence (whole entry): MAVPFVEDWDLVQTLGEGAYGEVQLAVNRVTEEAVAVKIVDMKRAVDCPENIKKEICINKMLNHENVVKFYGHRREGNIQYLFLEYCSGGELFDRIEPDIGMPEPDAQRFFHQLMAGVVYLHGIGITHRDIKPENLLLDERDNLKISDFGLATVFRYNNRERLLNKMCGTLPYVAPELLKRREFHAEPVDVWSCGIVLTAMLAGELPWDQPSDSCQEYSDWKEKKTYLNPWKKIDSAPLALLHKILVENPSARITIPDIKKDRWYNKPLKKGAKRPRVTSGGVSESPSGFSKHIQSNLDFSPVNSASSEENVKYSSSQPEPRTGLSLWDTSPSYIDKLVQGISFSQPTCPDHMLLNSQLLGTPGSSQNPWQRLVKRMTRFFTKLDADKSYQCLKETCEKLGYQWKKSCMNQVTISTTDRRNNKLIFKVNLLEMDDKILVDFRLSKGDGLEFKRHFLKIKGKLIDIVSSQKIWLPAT

[7] = target: T2, Serine/threonine-protein kinase Chk1 (Homo sapiens); conditions: at 1 µM
[8] = target: Serine/threonine-protein kinase Chk2 (Homo sapiens) (UniProt O96017); conditions: at 0.1 µM
[9] = target: Serine/threonine-protein kinase Chk2 (Homo sapiens) (UniProt O96017); conditions: at 1 µM
[10] = target: Death-associated protein kinase 1 (Homo sapiens) (UniProt P53355); conditions: at 0.1 µM
[11] = target: Death-associated protein kinase 1 (Homo sapiens) (UniProt P53355); conditions: at 1 µM
[12] = target: T3, Serine/threonine-protein kinase DCLK2 (Homo sapiens) (UniProt Q8N568); conditions: at 0.1 µM
T3 sequence (whole entry): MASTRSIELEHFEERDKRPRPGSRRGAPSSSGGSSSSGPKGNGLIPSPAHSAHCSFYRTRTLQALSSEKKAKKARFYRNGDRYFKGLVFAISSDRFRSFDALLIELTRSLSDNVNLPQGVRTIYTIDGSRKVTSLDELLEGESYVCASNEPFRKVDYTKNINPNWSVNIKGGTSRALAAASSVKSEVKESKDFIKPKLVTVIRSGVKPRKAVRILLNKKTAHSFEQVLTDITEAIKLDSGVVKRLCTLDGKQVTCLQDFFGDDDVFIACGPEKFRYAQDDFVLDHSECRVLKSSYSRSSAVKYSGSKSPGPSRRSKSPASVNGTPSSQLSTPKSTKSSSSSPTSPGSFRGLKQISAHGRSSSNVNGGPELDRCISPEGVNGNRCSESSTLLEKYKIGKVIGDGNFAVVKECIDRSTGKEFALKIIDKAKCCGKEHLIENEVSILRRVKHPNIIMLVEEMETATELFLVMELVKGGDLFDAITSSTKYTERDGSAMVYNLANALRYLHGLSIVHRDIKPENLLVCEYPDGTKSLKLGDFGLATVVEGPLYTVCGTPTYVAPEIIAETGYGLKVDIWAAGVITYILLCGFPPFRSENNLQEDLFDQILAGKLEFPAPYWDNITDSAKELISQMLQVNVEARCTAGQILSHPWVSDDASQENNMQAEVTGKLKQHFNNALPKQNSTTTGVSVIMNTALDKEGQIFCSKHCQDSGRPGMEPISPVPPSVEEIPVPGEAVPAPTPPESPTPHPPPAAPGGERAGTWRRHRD

[13] = target: T3, Serine/threonine-protein kinase DCLK2 (Homo sapiens); conditions: at 1 µM
[14] = target: MAP kinase-activated protein kinase 2 (Homo sapiens) (UniProt P49137); conditions: at 0.1 µM
[15] = target: MAP kinase-activated protein kinase 2 (Homo sapiens) (UniProt P49137); conditions: at 1 µM
[16] = target: MAP kinase-activated protein kinase 3 (Homo sapiens) (UniProt Q16644); conditions: at 0.1 µM
[17] = target: MAP kinase-activated protein kinase 3 (Homo sapiens) (UniProt Q16644); conditions: at 1 µM
[18] = target: Serine/threonine-protein kinase MARK1 (Homo sapiens) (UniProt Q9P0L2); conditions: at 0.1 µM
[19] = target: Serine/threonine-protein kinase MARK1 (Homo sapiens) (UniProt Q9P0L2); conditions: at 1 µM
[20] = target: MAP/microtubule affinity-regulating kinase 3 (Homo sapiens) (UniProt P27448); conditions: at 0.1 µM;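 note: mean percent inhibition of MARK3 kinase activity, measured within the GSK PKIS screening panel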
Sequence of MAP/microtubule affinity-regulating kinase 3 (Homo sapiens) (P27448 whole entry, looked up): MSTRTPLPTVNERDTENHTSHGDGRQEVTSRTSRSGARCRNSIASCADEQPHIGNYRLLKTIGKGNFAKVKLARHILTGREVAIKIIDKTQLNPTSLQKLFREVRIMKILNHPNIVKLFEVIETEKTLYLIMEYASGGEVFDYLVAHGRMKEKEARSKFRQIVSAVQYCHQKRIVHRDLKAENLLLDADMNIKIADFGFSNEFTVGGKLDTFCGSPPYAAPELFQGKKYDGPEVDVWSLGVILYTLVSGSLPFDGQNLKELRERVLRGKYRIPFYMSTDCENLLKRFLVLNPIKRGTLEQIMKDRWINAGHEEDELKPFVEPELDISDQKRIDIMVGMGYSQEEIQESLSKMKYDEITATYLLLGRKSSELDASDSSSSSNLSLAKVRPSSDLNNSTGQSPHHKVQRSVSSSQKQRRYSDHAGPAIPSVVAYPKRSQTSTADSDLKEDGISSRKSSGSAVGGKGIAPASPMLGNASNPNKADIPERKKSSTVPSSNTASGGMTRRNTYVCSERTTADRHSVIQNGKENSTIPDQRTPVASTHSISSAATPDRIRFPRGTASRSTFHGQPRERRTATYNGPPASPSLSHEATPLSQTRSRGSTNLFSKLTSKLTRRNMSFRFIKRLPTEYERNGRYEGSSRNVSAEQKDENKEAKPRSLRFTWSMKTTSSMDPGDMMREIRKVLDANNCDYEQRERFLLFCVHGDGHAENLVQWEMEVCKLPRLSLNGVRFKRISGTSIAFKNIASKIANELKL

Sequence of Calcium/calmodulin-dependent protein kinase type II subunit delta (Homo sapiens) (Q13557 whole entry): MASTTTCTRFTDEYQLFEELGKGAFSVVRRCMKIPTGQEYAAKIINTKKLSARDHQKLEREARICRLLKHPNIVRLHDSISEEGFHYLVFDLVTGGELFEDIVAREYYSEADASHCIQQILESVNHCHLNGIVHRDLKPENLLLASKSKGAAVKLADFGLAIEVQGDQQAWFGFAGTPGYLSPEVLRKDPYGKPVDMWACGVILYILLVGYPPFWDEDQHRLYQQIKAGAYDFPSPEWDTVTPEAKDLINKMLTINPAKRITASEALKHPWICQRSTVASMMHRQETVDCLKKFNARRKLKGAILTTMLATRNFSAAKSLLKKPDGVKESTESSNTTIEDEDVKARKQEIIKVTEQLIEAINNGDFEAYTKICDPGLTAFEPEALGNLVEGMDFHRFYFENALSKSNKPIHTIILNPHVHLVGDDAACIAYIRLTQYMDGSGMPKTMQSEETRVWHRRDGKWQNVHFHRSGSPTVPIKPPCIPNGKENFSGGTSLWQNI
Sequence of MAP kinase-activated protein kinase 3 (Homo sapiens) (Q16644 whole entry, looked up): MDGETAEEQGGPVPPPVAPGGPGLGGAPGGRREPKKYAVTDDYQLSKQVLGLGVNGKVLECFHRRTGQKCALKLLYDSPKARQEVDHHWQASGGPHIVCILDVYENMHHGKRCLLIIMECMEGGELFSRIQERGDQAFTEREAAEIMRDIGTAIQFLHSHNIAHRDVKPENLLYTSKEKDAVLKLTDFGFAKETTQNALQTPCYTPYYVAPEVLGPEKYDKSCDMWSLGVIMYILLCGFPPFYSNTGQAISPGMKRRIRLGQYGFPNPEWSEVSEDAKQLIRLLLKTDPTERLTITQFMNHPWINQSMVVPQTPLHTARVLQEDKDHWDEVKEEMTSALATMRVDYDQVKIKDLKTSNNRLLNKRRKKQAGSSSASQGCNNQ
Sequence of MAP kinase-activated protein kinase 2 (Homo sapiens) (P49137 whole entry, looked up): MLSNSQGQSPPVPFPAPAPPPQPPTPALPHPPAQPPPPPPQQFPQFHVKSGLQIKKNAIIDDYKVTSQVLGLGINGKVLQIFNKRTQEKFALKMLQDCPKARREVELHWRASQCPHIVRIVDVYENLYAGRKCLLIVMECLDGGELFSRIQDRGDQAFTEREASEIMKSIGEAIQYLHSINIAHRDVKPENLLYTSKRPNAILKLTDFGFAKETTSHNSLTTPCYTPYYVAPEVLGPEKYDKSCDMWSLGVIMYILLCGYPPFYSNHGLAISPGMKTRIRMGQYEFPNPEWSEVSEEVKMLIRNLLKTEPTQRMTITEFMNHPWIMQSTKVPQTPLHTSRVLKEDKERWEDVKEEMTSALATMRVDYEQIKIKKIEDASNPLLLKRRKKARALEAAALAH
Sequence of Death-associated protein kinase 1 (Homo sapiens) (P53355 whole entry, looked up): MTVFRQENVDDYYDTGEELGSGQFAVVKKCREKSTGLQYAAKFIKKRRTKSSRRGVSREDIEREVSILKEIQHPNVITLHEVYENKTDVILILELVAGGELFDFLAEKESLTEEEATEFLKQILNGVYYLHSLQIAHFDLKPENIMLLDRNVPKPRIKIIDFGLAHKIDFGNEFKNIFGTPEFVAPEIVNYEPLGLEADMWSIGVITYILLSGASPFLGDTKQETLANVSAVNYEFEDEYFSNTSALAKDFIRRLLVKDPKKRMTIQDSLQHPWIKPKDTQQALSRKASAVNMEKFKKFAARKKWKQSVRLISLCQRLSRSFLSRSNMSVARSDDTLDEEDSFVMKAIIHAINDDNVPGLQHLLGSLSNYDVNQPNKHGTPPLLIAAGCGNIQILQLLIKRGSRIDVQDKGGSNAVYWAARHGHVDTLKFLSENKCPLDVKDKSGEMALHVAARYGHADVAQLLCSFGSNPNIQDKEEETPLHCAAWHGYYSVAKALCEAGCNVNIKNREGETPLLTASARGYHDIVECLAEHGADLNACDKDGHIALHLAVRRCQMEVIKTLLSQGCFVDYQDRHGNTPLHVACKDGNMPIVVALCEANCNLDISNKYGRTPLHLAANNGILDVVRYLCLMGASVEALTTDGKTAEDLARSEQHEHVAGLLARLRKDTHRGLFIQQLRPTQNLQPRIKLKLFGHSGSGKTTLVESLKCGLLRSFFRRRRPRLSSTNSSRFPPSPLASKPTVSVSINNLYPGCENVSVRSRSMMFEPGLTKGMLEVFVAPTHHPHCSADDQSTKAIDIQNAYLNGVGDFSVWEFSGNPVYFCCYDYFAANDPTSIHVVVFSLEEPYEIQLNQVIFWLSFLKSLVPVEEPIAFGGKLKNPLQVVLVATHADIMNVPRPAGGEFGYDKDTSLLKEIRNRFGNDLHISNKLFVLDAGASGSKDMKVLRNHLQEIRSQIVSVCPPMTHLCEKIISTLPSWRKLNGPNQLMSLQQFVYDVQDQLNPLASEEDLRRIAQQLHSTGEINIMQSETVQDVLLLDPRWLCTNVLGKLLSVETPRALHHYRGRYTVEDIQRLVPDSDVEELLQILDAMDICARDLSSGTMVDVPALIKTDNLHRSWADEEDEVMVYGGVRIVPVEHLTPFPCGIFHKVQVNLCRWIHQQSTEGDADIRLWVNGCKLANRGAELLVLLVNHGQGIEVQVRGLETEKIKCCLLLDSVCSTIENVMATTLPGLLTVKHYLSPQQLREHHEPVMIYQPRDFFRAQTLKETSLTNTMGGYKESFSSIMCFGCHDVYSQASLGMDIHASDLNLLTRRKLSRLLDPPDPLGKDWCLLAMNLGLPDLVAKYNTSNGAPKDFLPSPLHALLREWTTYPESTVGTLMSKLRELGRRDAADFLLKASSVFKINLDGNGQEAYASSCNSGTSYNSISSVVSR
Sequence of Serine/threonine-protein kinase MARK1 (Homo sapiens) (Q9P0L2 whole entry, looked up): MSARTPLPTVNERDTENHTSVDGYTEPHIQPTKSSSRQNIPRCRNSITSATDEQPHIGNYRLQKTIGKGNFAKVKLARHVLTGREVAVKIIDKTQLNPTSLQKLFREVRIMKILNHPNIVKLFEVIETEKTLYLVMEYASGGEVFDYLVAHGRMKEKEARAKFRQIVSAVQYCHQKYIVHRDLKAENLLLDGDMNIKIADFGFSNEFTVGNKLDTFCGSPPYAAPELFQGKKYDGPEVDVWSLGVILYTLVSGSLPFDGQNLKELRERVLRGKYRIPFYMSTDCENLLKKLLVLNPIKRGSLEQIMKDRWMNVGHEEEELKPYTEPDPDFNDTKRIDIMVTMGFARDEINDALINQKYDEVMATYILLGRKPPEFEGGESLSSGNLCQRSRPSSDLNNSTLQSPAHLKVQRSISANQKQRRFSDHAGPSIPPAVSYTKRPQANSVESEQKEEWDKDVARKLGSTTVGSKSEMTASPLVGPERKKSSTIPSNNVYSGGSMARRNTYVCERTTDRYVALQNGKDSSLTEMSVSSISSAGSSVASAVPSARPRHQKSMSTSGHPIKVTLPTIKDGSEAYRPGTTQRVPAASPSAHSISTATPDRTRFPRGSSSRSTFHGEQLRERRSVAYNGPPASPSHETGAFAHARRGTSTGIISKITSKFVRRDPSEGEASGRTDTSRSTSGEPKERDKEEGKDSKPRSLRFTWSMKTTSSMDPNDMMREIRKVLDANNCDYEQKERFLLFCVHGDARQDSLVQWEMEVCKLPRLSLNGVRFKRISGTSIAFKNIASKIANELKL
Sequence of Serine/threonine-protein kinase Chk2 (Homo sapiens) (O96017 whole entry): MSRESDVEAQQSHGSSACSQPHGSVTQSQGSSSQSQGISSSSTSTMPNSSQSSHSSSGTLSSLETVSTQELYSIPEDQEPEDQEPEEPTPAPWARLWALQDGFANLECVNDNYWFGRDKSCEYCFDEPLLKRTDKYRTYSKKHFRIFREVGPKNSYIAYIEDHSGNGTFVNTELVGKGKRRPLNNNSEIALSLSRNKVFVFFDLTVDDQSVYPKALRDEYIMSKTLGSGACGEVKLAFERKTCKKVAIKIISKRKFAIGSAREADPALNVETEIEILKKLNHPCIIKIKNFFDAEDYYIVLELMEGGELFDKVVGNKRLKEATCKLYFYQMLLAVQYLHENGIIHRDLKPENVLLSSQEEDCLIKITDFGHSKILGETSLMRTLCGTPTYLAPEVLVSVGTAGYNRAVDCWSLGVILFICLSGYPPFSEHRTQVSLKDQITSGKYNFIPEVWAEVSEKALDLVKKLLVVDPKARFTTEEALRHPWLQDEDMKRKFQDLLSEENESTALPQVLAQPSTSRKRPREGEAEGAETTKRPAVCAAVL

CCn1c(-c2nonc2N)nc2cnc(Oc3cccc(NC(=O)c4ccc(OCCN5CCOCC5)cc4)c3)cc21
inhibition [1]: 2.17%
inhibition [2]: 1.77%
inhibition [3]: 4%
inhibition [4]: 2.08%
inhibition [5]: 2.49%
inhibition [6]: -8.33%
inhibition [7]: 4.37%
inhibition [8]: 3.15%
inhibition [9]: 13.3%
inhibition [10]: -1.49%
inhibition [11]: -1.31%
inhibition [12]: 0.99%
inhibition [13]: 2.71%
inhibition [14]: 1.4%
inhibition [15]: 0.54%
inhibition [16]: 3.45%
inhibition [17]: 3.54%
inhibition [18]: 3.31%
inhibition [19]: 13.3%
inhibition [20]: 0.46%

COC(=O)Nc1nc2cc(Oc3ccc(NC(=O)Nc4cccc(C(=O)O)c4)cc3)ccc2[nH]1
inhibition [1]: 3.09%
inhibition [2]: 1.92%
inhibition [3]: 1.91%
inhibition [4]: -1.16%
inhibition [5]: -2.08%
inhibition [6]: -3.62%
inhibition [7]: -0.43%
inhibition [8]: 0.25%
inhibition [9]: 6.26%
inhibition [10]: 1.22%
inhibition [11]: 0.01%
inhibition [12]: -6.21%
inhibition [14]: 0.64%
inhibition [15]: 0.43%
inhibition [16]: 0.86%
inhibition [17]: -0.42%
inhibition [18]: 0.32%
inhibition [19]: 3.08%
inhibition [20]: 1.09%

CCn1c(-c2nonc2N)nc2c(N3CCCC3)nccc21
inhibition [1]: -3.88%
inhibition [2]: -2.38%
inhibition [3]: -0.97%
inhibition [4]: -0.74%
inhibition [5]: -0.33%
inhibition [6]: 2.68%
inhibition [7]: 0.57%
inhibition [8]: -2.44%
inhibition [9]: -2.51%
inhibition [10]: 0.86%
inhibition [11]: 0.8%
inhibition [12]: -6.15%
inhibition [13]: 4.26%
inhibition [14]: -1.28%
inhibition [15]: -1.63%
inhibition [16]: -0.94%
inhibition [17]: -1.73%
inhibition [18]: 0.71%
inhibition [19]: 2.75%
inhibition [20]: 1.92%

COc1ccc(-c2coc3ncnc(N)c23)cc1
inhibition [1]: 3.94%
inhibition [2]: 3.92%
inhibition [3]: 5.31%
inhibition [4]: 1.63%
inhibition [5]: 1.94%
inhibition [6]: 9.42%
inhibition [7]: 12.4%
inhibition [8]: 7.79%
inhibition [9]: 8.17%
inhibition [10]: 10.8%
inhibition [11]: 12.9%
inhibition [12]: 0.87%
inhibition [13]: -0.02%
inhibition [14]: 3.78%
inhibition [15]: 4.6%
inhibition [16]: 10.7%
inhibition [17]: 11.6%
inhibition [18]: 4.41%
inhibition [19]: 3.73%
inhibition [20]: 5.6%

CS(=O)(=O)Nc1ccc(N/C=C2\C(=O)Nc3ccccc32)cc1
inhibition [1]: -2.22%
inhibition [2]: -2.44%
inhibition [3]: 4.73%
inhibition [4]: -0.09%
inhibition [5]: -1.35%
inhibition [6]: -0.22%
inhibition [7]: 5.75%
inhibition [8]: -1.67%
inhibition [9]: 10.4%
inhibition [10]: -1.81%
inhibition [11]: -2.55%
inhibition [12]: -2.55%
inhibition [13]: -4.45%
inhibition [14]: -1.85%
inhibition [15]: -1.69%
inhibition [16]: -2.11%
inhibition [17]: -2.88%
inhibition [18]: 3.85%
inhibition [19]: 23.8%
inhibition [20]: 0.83%

CCn1c(-c2nonc2N)nc2c(C#CC(C)(C)O)nc(CN3CCCC3)cc21
inhibition [1]: 0.03%
inhibition [2]: -0.33%
inhibition [3]: 1.82%
inhibition [4]: -3.55%
inhibition [5]: 1.55%
inhibition [7]: -2.45%
inhibition [8]: -1.49%
inhibition [9]: 0.49%
inhibition [10]: 0.05%
inhibition [11]: -0.31%
inhibition [12]: 6.66%
inhibition [13]: -1.42%
inhibition [14]: -0.49%
inhibition [15]: -0.42%
inhibition [16]: -1.48%
inhibition [17]: -0.59%
inhibition [18]: 4.99%
inhibition [19]: 12%
inhibition [20]: 4.42%

O=C1Nc2ccc(C(=O)c3ccco3)cc2C1=Cc1cc(Cl)c(O)c(Cl)c1
inhibition [1]: 8%
inhibition [2]: 3.46%
inhibition [3]: 11.4%
inhibition [4]: 0.35%
inhibition [5]: 0.09%
inhibition [6]: 1.54%
inhibition [7]: 5.95%
inhibition [8]: 2.67%
inhibition [9]: 12.5%
inhibition [10]: -0.53%
inhibition [12]: 1%
inhibition [13]: 6.57%
inhibition [14]: 1.24%
inhibition [15]: 0.24%
inhibition [16]: 3.31%
inhibition [17]: 2.14%
inhibition [18]: 3.54%
inhibition [19]: 14.2%
inhibition [20]: 4.74%
